Measured values reported in ChEMBL document CHEMBL3433997, “St. Jude Leishmania screening dataset” (2016).

What was measured:
Assay type in all cases: functional
[1] = biological target: Solute carrier family 2, facilitated glucose transporter member 1 (Homo sapiens) (UniProt P11166); assay: ST_JUDE_LEISH: Cytotoxicity at 2uM final concentration against transgenic Leishmania Mexicana promastigotes LmGLUT1 that are glucose transport deficient and complemented with the human glucose transporter GLUT1. Activity is measured by DNA content using SYBR green in vitro
Solute carrier family 2, facilitated glucose transporter member 1 (Homo sapiens), sequence (P11166 whole entry): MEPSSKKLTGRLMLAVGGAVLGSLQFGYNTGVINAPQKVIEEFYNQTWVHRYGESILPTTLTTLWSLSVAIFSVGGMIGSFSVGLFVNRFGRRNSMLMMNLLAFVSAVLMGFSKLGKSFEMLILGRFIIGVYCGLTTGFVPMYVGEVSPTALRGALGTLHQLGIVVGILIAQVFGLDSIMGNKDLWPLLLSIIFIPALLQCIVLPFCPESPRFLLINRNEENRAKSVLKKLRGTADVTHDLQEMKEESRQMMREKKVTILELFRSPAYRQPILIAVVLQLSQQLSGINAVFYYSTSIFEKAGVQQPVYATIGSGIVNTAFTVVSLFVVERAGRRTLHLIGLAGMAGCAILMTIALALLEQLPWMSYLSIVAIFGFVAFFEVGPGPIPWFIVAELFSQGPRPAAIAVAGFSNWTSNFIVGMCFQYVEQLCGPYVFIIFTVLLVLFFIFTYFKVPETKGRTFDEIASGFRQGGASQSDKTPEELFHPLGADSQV

[2] = biological target: Hexose transporter 1 (Plasmodium falciparum) (UniProt O97467); assay: ST_JUDE_LEISH: Cytotoxicity at 2uM final concentration against transgenic Leishmania Mexicana promastigotes LmPfHT that are glucose transport deficient and complemented with the Plasmodium falciparum hexose transporter. Activity is measured by DNA content using SYBR green in vitro
[3] = biological target: Glucose transporter (Leishmania mexicana) (UniProt O61059); assay: ST_JUDE_LEISH: Cytotoxicity at 2uM final concentration against transgenic Leishmania Mexicana promastigotes LmGT2 that are glucose transport deficient and complemented with the L. Mexicana glucose transporter 2. Activity is measured by DNA content using SYBR green in vitro

Row | SMILES | inhibition [1] [%] | inhibition [2] [%] | inhibition [3] [%]
1 | CN1CCN(CCCN(Cc2csc(-c3ccc(CNCc4ccccc4)cc3)n2)C(=O)Nc2cccc(Cl)c2)CC1 | 1.91 | -0.25 | 2.48
2 | O=C(/C=C/c1ccc(Cl)c(Cl)c1)NCCCCCCN1CCN(C(=O)Nc2cc(Cl)nc(Cl)c2)CC1 | 2.96 | 2.93 | 2.49
3 | O=C(Nc1cccc(CN2CCN(C(=O)c3ccccc3)CC2)c1)c1cccs1 | 4.55 | 2.87 | 3.92
4 | CC(=O)c1c(Cc2cccc(C(F)(F)F)c2)c[nH]c1C | 5.85 | 3.6 | -0.87
5 | O=c1cc(NCCCNCc2ccc(C(F)(F)F)c(F)c2)[nH]c2ccccc12 | 0.24 | 0.58 | -0.68
6 | N#Cc1cncc(-c2nc3c(N4CCC(Cc5ccccc5)CC4)cccc3n2CCNCc2ccccc2)c1 | 5.27 | 4.45 | 6.16
7 | CC(=O)NC(c1cccs1)c1cc(Cl)c2cccnc2c1O (centres undefined) | 7.76 | 6.65 | 7.85
8 | O=S(=O)(NCCN1CCCC1)c1ccc(-c2ccc(CNCc3ccsc3)cc2)s1 | 10.5 | 7.66 | 4.76
9 | CNC(=O)c1ccc2nc(-c3ccc(-c4ccccc4)cc3)n(CC3CCN(CC4CCCC4)CC3)c2c1 | 1.8 | 0.69 | 1.13
10 | CCCC1CCNC(C(O)c2ccnc3ccc(OC)cc23)C1 (centres undefined) | 1.89 | 1.16 | 2.16
11 | CCOC(=O)NCC(=O)Nc1cccc(-c2cccc(-c3nc4cc(C(F)(F)F)ccc4[nH]3)c2)c1 | 1.41 | 0.35 | 5.34
12 | CC(C)CCN1CCCN(Cc2cccc(NC(=O)c3cc4ccccc4s3)c2)CC1 | -0.92 | 0.43 | 2.29
13 | CN1Cc2cc(NC(=O)/C=C/c3ccccc3Cl)ccc2C(C)(C)C1 | 10.7 | 8.21 | 6.98
14 | CCCN1CCN(CCCNC(=O)c2cc3c(Cl)nc4ccc(C)cc4c3s2)CC1 | -1.56 | 1.08 | -1.97
15 | Cn1nccc1C(=O)NCCNCc1cccc(-c2csc(-c3nc4ccccc4[nH]3)c2)c1 | 9.15 | 8.22 | 7.22
16 | Cc1cccc2nc(-c3cccc(-c4ccc(C(=O)NCc5nccn5C)cc4)c3)[nH]c12 | 1.94 | 3.7 | 1.69
17 | O=C(N[C@H]1CCN(Cc2ccc(OCCN3CCNCC3)c3ccccc23)C1)c1ccc(Cl)c(Cl)c1 | 1.1 | 4.37 | 2.91
18 | O=C(C=Cc1ccc(Cl)c(Cl)c1)NC1CCN(CCc2ccccc2)CC1 | 0.9 | 1.06 | -4.41
